The supplement of paper PMC10849652
About 8,800 targets were measured; listed, in parts, are those with a hit and a random draw of the rest. About 0.5% of all pairs of compound and target were hits.

Key:
Assay in all cases: log2 fold change, soluble protein after heating vs DMSO (PISA); higher = thermal stabilisation; K562 lysate, 10 uM; active = over 0.2 and 3.5 SD of the protein, either way, in both replicates (recomputed)
[1] = compound: CC1=C2C(=CC=C1)N=C(N(C2=O)C3=CC=CC=C3C)CN4C=NC5=C(N=CN=C54)N
How it was run: (§1)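 The values are log-two fold changes in thermal stability compared with solvent controls and come from duplicates. They were obtained by TMTpro 16plex LC-MS/MS, with channel sums equalised, on the supernatant after 21,000xg for 90 min. That supernatant came from crude K562 extract at 1 mg/mL protein treated with 10 μM compound for 30 min, heated for 3 min across 48°C-58°C, pooled and brought to 0.5% NP-40 at 4°C.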

[2] = compound: c1ccc([C@@H]2C[C@H]2NC2CCNCC2)cc1
How it was run: as §1

[3] = compound: C1=CC=C(C=C1)[C@H](COC2=CC3=C(C=C2)NC(=O)N3)NC(=O)C4=CC=CN(C4=O)CC5=CC(=C(C=C5)F)F
How it was run: as §1

[4] = compound: CC1=C(SC2=C1C(=N[C@H](C3=NN=C(N32)C)CC(=O)N)C4=CC=C(C=C4)Cl)C
How it was run: as §1

[5] = compound: Cc1sc2c(c1C)C(c1ccc(Cl)cc1)=N[C@@H](CC(=O)OC(C)(C)C)c1nnc(C)n1-2
How it was run: as §1

Measured: log2 fold change

PRR4 (UniProt Q16378)
Chain of UniProt Q16378 (Q16378 whole entry, looked up): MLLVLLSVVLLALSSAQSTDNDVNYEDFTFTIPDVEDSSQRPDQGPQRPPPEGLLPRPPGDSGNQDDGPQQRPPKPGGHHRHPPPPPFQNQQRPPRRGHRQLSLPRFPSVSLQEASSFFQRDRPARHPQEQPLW
inactive: [1] -0.076 | [2] -0.269

PDF (UniProt Q9HBH1)
Chain of UniProt Q9HBH1 (Q9HBH1 whole entry, looked up): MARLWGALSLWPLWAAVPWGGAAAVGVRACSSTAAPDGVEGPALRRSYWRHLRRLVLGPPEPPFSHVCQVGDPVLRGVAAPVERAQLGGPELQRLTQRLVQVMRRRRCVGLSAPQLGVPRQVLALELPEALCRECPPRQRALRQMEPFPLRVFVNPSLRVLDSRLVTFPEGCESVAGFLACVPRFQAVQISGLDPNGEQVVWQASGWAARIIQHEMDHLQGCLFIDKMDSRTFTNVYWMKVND
inactive: [3] -0.056 | [4] -0.007 | [1] -0.024 | [5] 0.024 | [2] 0.028

PDIA4, A0A499FI48
inactive: [5] 0.083 | [2] 0.564
